A number with no mark means an inactive call.
Tests used:
Experiment in all cases: log2 ratio of Biotin-Ahx-Ub-VS probe labelling (fragment/DMSO); higher = less target engagement (more negative = stronger competition), active = hit call of the paper (q ≤ 0.05, log2 ratio ≤ -1)
Details in all cases: compound concentration: 200 uM; treatment time: 3 h
OTUD6B = target: T1, OTUD6B (UniProt Q8N6M0)
T1 sequence (whole entry): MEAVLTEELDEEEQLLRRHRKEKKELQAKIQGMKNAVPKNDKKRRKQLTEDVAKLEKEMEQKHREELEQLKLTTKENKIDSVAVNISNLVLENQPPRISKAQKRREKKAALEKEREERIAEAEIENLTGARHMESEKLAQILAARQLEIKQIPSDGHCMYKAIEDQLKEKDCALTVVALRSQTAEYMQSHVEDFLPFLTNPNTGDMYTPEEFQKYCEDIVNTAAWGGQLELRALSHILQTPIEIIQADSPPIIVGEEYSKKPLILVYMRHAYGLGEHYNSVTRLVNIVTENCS
Outline: (§1)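 Each value is an average log2 ratio of fragment to vehicle, tested by unpaired t-test. The underlying Spectronaut label-free quantities were global-median-normalised, and only proteins with ≥2 unique peptides were included. Triplicate HEK293T lysate samples (495 µg) were exposed to fragment at 200 µM or vehicle for 3 h, then to Biotin-Ahx-Ub-VS at 0.5 µM final for 1 h, before NeutrAvidin enrichment of labelled DUBs, LysC and trypsin digestion, and diaPASEF LC-MS/MS.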

OTUD7B = target: T2, OTUD7B (UniProt Q6GQQ9)
T2 sequence (whole entry): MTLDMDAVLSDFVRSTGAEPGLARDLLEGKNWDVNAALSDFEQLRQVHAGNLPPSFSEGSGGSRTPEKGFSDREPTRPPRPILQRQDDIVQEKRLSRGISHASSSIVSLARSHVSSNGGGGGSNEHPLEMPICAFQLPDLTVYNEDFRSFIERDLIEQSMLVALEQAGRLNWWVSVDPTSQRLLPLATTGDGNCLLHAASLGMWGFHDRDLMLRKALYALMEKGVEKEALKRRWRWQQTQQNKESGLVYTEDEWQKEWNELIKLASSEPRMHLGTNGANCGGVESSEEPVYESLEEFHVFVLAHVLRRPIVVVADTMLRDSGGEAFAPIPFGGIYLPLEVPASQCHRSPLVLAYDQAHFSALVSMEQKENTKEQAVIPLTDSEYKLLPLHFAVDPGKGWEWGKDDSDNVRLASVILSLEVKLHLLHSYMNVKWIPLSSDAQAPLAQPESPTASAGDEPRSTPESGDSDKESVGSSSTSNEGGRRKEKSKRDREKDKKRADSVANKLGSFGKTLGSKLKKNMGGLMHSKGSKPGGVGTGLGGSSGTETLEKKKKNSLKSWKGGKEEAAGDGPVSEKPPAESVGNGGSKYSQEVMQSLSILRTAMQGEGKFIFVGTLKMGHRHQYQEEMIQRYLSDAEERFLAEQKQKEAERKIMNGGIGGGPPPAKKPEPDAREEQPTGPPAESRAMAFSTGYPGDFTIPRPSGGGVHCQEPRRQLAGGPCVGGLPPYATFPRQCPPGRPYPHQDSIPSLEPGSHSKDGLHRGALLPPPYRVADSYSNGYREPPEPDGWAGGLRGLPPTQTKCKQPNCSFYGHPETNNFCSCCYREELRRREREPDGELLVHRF
Outline: as §1

PRPF8 = PRPF8 (UniProt Q6P2Q9)
Outline: as §1

PSMD7 = target: T3, PSMD7 (UniProt P51665)
T3 sequence (whole entry): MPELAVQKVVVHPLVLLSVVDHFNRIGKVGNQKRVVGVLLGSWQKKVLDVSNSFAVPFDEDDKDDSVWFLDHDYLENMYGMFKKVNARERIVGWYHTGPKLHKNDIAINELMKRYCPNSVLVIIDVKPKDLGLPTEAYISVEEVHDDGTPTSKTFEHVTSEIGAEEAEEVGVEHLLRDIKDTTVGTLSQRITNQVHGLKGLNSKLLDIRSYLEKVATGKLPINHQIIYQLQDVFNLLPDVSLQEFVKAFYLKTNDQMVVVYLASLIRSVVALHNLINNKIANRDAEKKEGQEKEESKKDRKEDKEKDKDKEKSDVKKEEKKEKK
Outline: as §1

UCHL1 = UCHL1 (UniProt P09936)
Outline: as §1

UCHL3 = target: T4, UCHL3 (UniProt P15374)
T4 sequence (whole entry): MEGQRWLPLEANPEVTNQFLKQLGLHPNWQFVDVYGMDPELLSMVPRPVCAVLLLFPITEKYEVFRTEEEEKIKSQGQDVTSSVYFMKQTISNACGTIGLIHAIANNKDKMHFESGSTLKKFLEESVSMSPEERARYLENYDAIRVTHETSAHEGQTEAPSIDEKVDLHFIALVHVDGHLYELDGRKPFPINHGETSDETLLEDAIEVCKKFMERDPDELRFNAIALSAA
Outline: as §1

UCHL5 = target: T5, UCHL5 (UniProt Q9Y5K5)
T5 sequence (whole entry): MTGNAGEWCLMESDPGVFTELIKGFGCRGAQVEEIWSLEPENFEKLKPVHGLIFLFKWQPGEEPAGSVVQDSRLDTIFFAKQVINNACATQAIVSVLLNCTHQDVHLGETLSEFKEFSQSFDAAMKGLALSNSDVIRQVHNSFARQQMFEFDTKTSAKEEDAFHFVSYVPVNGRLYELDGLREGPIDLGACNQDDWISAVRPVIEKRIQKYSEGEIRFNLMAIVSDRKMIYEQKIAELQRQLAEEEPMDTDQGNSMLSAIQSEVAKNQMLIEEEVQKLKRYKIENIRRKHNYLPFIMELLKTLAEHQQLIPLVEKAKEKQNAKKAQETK
Outline: as §1

USP10 = USP10 (UniProt Q14694)
Outline: as §1

USP15 = target: T6, USP15 (UniProt Q9Y4E8)
T6 sequence (whole entry): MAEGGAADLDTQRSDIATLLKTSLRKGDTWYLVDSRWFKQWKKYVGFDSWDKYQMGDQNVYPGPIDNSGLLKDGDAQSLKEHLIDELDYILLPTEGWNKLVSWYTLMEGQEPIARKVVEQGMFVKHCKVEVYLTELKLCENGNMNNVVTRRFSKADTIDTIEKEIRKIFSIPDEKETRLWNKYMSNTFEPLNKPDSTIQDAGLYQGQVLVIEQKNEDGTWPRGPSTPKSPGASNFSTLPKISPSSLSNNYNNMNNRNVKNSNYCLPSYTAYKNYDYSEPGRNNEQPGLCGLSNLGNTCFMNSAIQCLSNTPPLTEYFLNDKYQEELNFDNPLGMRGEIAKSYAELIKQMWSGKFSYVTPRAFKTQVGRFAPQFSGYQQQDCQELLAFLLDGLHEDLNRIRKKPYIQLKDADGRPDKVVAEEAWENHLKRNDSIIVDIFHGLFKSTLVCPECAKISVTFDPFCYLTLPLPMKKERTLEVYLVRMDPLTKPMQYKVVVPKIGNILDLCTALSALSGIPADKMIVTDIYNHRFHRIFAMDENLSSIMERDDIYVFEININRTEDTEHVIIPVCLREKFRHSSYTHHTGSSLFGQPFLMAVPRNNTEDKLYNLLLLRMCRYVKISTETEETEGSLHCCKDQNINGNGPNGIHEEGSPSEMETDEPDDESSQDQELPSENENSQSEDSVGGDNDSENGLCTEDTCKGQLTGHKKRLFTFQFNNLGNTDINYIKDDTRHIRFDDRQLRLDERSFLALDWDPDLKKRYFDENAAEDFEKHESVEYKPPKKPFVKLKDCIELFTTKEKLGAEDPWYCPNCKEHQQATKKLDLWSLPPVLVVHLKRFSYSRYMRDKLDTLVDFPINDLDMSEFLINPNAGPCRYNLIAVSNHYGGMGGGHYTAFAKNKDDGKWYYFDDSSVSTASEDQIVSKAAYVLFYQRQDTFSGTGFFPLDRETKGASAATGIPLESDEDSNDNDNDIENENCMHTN
Outline: as §1

USP16 = USP16 (UniProt Q9Y5T5)
Outline: as §1

Chain of USP16 (Q9Y5T5 whole entry, looked up): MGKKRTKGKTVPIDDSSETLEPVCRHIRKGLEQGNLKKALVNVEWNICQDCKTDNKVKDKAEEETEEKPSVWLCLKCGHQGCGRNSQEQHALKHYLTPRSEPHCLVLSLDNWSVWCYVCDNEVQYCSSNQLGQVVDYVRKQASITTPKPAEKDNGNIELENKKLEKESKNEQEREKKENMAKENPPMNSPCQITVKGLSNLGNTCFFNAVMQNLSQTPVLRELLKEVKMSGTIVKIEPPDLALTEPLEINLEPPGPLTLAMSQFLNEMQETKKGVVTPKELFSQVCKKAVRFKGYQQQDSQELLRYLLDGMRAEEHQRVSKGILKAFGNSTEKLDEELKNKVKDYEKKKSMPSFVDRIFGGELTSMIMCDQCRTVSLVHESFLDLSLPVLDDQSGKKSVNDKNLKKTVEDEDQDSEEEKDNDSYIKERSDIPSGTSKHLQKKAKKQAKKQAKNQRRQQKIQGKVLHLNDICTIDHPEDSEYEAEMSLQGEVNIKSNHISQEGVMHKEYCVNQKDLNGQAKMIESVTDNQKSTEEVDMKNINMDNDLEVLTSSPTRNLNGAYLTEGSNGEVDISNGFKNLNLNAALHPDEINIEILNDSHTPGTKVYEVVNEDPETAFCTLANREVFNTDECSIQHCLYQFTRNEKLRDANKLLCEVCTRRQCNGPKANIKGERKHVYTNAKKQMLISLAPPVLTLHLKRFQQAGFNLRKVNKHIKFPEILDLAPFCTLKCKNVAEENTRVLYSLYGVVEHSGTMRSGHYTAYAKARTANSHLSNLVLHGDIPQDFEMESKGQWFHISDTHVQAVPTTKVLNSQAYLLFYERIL
Chain of USP10 (Q14694 whole entry): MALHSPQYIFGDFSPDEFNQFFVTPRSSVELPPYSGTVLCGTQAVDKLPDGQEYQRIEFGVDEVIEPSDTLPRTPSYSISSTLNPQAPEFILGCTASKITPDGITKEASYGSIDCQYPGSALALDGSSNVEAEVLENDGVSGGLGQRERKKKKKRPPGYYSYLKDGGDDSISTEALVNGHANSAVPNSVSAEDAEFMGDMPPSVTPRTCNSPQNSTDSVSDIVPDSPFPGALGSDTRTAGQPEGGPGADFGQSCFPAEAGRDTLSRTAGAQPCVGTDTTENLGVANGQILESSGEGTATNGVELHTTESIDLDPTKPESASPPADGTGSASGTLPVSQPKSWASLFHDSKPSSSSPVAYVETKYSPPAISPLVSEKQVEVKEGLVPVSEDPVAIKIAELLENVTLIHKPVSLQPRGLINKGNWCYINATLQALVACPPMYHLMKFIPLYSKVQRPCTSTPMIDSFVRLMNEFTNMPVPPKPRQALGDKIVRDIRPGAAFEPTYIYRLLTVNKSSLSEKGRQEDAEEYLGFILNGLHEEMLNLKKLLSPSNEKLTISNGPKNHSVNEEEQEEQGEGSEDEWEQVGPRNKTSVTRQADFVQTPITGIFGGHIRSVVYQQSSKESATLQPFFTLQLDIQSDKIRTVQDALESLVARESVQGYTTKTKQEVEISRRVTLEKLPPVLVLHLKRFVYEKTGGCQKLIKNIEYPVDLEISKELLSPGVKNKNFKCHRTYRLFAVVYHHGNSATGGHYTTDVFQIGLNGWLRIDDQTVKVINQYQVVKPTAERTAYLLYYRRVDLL
Chain of UCHL1 (P09936 whole entry, looked up): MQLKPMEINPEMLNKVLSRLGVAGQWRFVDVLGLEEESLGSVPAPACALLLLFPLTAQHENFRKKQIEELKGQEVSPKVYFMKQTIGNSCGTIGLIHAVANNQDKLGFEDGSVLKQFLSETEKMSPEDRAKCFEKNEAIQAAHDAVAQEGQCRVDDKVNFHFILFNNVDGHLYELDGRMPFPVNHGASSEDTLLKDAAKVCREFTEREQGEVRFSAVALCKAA

O=C(CCl)Nc1ccc(N2CCCC2=O)cc1
log2 ratio of Biotin-Ahx-Ub-VS probe labelling (OTUD6B): 0.116
log2 ratio of Biotin-Ahx-Ub-VS probe labelling (OTUD7B): -0.359
log2 ratio of Biotin-Ahx-Ub-VS probe labelling (PRPF8): 0.162
log2 ratio of Biotin-Ahx-Ub-VS probe labelling (PSMD7): -0.145
log2 ratio of Biotin-Ahx-Ub-VS probe labelling (UCHL1): -1.1 (active)
log2 ratio of Biotin-Ahx-Ub-VS probe labelling (UCHL3): 0.206
log2 ratio of Biotin-Ahx-Ub-VS probe labelling (UCHL5): -0.098
log2 ratio of Biotin-Ahx-Ub-VS probe labelling (USP10): -0.0139
log2 ratio of Biotin-Ahx-Ub-VS probe labelling (USP15): 0.104
log2 ratio of Biotin-Ahx-Ub-VS probe labelling (USP16): 0.0122

— the supplement of paper PMC11732987, “Enantioselective OTUD7B fragment discovery through chemoproteomics screening and high-throughput optimisation” (Communications Chemistry, 2025)
